# Sfp inh: qHTS Assay for Inhibitors of Bacillus subtilis Sfp phosphopantetheinyl transferase (PPTase). Biochemical Sfp PPTase activity, qHTS. Potency, µM, without a hit: largest response in the series, negative = inhibition, actives largely listed as inhibitors. 310,000 compounds, 3.5% hits. AID 1490, 2009;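 also: the enzyme is Sfp with the accession as filed and its product quenches rhodamine fluorescence; 0% = enzyme reaction without inhibitor and -100% = no enzyme wells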
#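 Reaction rates are the 30-min fluorescence difference (ex 525, em 598 nm) in wells containing 15 nM Sfp, 5 uM rhodamine-CoA and 12.5 uM BHQ-2-YbbR at pH 7.6 with 10 mM MgCl2.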
# HP1b chromo inh: HTS for Inhibitors of HP1-beta Chromodomain Interactions with Methylated Histone Tails; Chromobox protein homolog 1 (Homo sapiens), P83916; AlphaScreen HP1-beta / biotin-H3K9me3 peptide binding; Potency, µM (doses to about 114 µM), for the others: top-dose activity change, negative = inhibition, usual class: inhibitors; 390,000 compounds, 0.56% hits; AID 540317, 2011; also: nearly all actives have a fitted effect of over 70% in size
#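 Compound inhibition of the preformed complex between 50 nM HP1-beta and 50 nM biotinylated H3K9me3 peptide was read by AlphaScreen. Buffer was PBS pH 7.4 with 0.01% Tween-20. Incubations ran 30 min at room temperature, with 10 ug/mL donor/acceptor beads.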
# G9a inh: qHTS Assay for Inhibitors of Histone Lysine Methyltransferase G9a. Potency, µM (titrated, usually from 102 µM), without a hit: at the highest dose activity, negative = inhibition, actives largely listed as inhibitors. AID 504332, 2011. G9a H3K9 monomethylation, AlphaScreen, 2 h. Histone-lysine N-methyltransferase EHMT2 (Homo sapiens), Q96KQ7. 350,000 compounds, 8.8% hits; also: % is scaled to controls: 0 for no effect and ±100 for the full control effect; nearly all actives have a fitted effect of over 75% in size
#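 G9a (20 nM) was preincubated 15 min with compound, then reacted 2 h at room temperature with 500 nM biotin-H3K9 peptide and 20 µM SAM. Monomethyl-H3K9 detected by AlphaScreen using anti-H3K9me1 antibody.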
# BAZ2B block: qHTS Assay for Inhibitors of BAZ2B | AlphaScreen BAZ2B-H3K14Ac peptide displacement | Potency, µM (doses to about 114 µM), for inactives: at the highest dose activity change, negative = inhibition, actives largely listed as inhibitors | 360,000 compounds, 4.4% hits; also: % is scaled to controls: 0 for no effect and ±100 for the full control effect; nearly all actives have a fitted effect of over 60% in size
#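 BAZ2B 50 nM plus b-H3(5-23)K14Ac 50 nM, PBS pH 7.4/0.01% Tween-20, 30 min RT; compound added (max 110 uM), 30 min RT; streptavidin donor/Ni-chelate acceptor beads 10 ug/mL final, 20 min dark; AlphaScreen read.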
# JMJD2A Tudor: qHTS Assay for Inhibitors of JMJD2A-Tudor Domain. Lysine-specific demethylase 4A (Homo sapiens), O75164. AlphaScreen JMJD2A-Tudor / H3K4me3 peptide binding. Potency, µM (highest dose often 114 µM), inactives show top-dose activity change, negative = inhibition, usual class: inhibitors. 390,000 compounds, 4.4% hits; also: % is scaled to controls: 0 for no effect and ±100 for the full control effect; nearly all actives have a fitted effect of over 50% in size
# PLK1 PBD block: qHTS for Inhibitors of PLK1-PDB (polo-like kinase 1 - polo-box domain): Primary Screen. AID 720504, 2013. Potency, µM, for inactives: max response, negative = inhibition, usual class: inhibitors. Serine/threonine-protein kinase PLK1 (Homo sapiens), P53350. Plk1 PBD binding of FITC phosphopeptide, fluorescence polarization. 360,000 compounds, 2.8% hits; also: series mostly up to about 57 µM; % is scaled to controls: 0 for no effect and ±100 for the full control effect; nearly all actives have a fitted effect of over 65% in size
# The depositor's hits bear a star; ? = inconclusive; nt = no result given; ! = a repeat was not active; [ ] = remark or other dose. Rows were chosen to be rich in hits. Some 12% of all compounds tested hit in one or more screens of this group. Calls follow the shape of the dose curve; as a rule, active = well fitted curve in the direction sought with a large enough effect; inconclusive = small, poorly fitted or top-dose-only effect, or another doubt; inactive = no such curve, though single readings can be large; an effect the other way counts as inactive or inconclusive. Potency is read from the fitted curve at half-maximal effect.
SMILES,Sfp inh,HP1b chromo inh,G9a inh,BAZ2B block,JMJD2A Tudor,PLK1 PBD block
CCOC(=O)c1[nH]c2ccc(OC)cc2c1NC(=O)CCN1CCC(C)CC1,-6.7%,24.6%,4.47µM*,-16.4%,4.8%,3.9%
CCOC(=O)c1ccccc1NC(=O)c1cc2ccc3cccnc3c2[nH]1,nt,30.4%,-9.1%[59 µM],11.4%[57.1 µM],-21.4%,nt
CCCN(CC(=O)Nc1ccccc1C)C(=O)c1ccc(N2CCCCCC2)c([N+](=O)[O-])c1,3.1%,?,-10.4%,?,?,1.6%
COc1ccc(Cl)cc1NC(=O)CN1CCc2ccccc2C1,-6.9%,60.1%,nt,8.7%,28.2%,1.1%
Nc1ccc2cccc(O)c2c1,nt,?,nt,nt,28.2µM*,?
Cc1ccc(S(=O)(=O)Nc2nc(C)c(C)s2)cc1,-6.3%,44.2%,22.4µM*,-28.5%,-8.9%,-23.8%
COc1ccc(OC)c2sc(N3CCN(C(=O)c4ccc5ncsc5c4)CC3)nc12,nt,?,39.8µM*,?,?,-7.3%
COc1cc(OC)cc(C(=O)Nc2nnc3n2CCS3)c1,nt,12.3%[57 µM],?,?,-33.5%,nt
COC(=O)c1cccc(NC(=O)CSc2nc(O)c(-c3ccccc3)c(=O)[nH]2)c1,16.3%,22.4%,70.8µM*,?,-24.0%,-9.6%
S=c1[nH]ncn1/N=C/c1cccc(Oc2ccccc2)c1,-20.0%,?,-122.8%,-38.0%,44.7µM*,-9.1%
N[C@H](CCCP(=O)(O)O)C(=O)O,16.5%,nt,nt,nt,nt,nt
CCCCCCCC1=Cc2ccccc2C(C(C(=O)OC)C(=O)OC)N1C(=O)OC (stereo unspecified),-10.4%,nt,nt,nt,nt,nt
CO[C@@H]1C[C@H](O[C@H]2[C@@H](C)[C@H](O[C@@H]3O[C@@H](C)C[C@@H](N(C)C)[C@@H]3OC(C)=O)[C@H](C)C[C@]3(CO3)C(=O)[C@H](C)[C@H](OC(C)=O)[C@H](C)[C@H](C)OC(=O)[C@@H]2C)O[C@H](C)[C@@H]1OC(C)=O,12.1%,nt,27.3%[21.5 µM],nt,nt,nt
Cc1ccccc1C(=O)NCCCNC(=O)c1ccccn1,12.7%,24.1%,50.1µM*,-27.6%,-6.3%,-5.2%
COc1ccc(Cn2c(C)nc([N+](=O)[O-])c2SCC(=O)O)cc1[N+](=O)[O-],1.6%,31.1%,-0.6%,-15.1%,-4.6%,-8.6%
CN(C)CC1C2CCC(C2)C1O (stereo unspecified),nt,20.0%,nt,nt,-8.3%,-5.3%
COc1cc(C)c(NC(=S)Nc2cccc(Cl)c2)cc1OC,44.7µM*,?,89.1µM*,-0.9%,-22.8%,?
N#CCCn1c(=O)c(-c2ccccc2)nc2cnc(Oc3cccc(Cl)c3)nc21,-3.1%,nt,-2.7%[12.7 µM],nt,nt,nt
COc1cc(CN2C[C@@H](CO)O[C@@H](n3cnc4c(N(C)C(C)C)ncnc43)C2)cc(OC)c1OC,nt,nt,nt,nt,nt,-0.7%
CN(C)c1ccc(C(CNC(=O)c2ccccc2)c2c[nH]c3ccccc23)cc1 (stereo unspecified),30.8%,39.8µM*,8.91µM*,14.1µM*,?,?
CN(C(=O)Cn1c(=O)n(Cc2ccc(C(=O)NCc3ccc4c(c3)OCO4)cc2)c(=O)c2ccccc21)c1ccccc1,nt,58.9%,1.4%[59 µM],-2.6%,-20.1%,nt
Cc1ccc(NC(=O)C(C)Sc2nc(-c3ccccc3)cc(=O)[nH]2)cc1 (stereo unspecified),-13.9%,42.2%,17.3%,1.2%,15.6%,-3.7%
C[C@@H]1CCCCO[C@H](CN(C)C(=O)Nc2ccccc2)[C@@H](C)CN([C@H](C)CO)C(=O)c2cc(NS(=O)(=O)c3cn(C)cn3)ccc2O1,nt,nt,nt,nt,nt,-0.3%
C=C(C)CSc1nc2sc3c(c2c(=O)n1C1CCCCC1)CCN(C)C3,-27.1%,17.2%,nt,?,?,-19.2%
O=[N+]([O-])c1ccc(S(=O)Cc2ccccc2)c([N+](=O)[O-])c1 (stereo unspecified),nt,-13.8%,nt,nt,?,0.752µM*
SMILES,Sfp inh,HP1b chromo inh,G9a inh,BAZ2B block,JMJD2A Tudor,PLK1 PBD block
Cc1ccc(C)c(N2CCN(C3=C(c4ccccc4)C(=O)c4ccccc43)CC2)c1,nt,?,3.16µM*,?,2.51µM*,nt
CCCCCCCCCCCCCCCC[N+](C)(C)CC,79.4µM*,16.7%,14.1µM*!,5.9%,-7.9%,-3.3%
Cc1cccc(C)c1NC(=S)Nc1c(C)n(C)n(-c2ccccc2)c1=O,7.1%,33.6%,0.794µM*,-7.4%,-18.9%,-11.8%
Cc1cc(N2Cc3ccccc3C2)ccc1C=O,15.8%,-6.9%,50.1µM*,-20.8%,-17.3%,-8.9%
CCOc1cc(C2CC(=O)NC3=C2C(=O)C(C(=O)OC)C(C)C3)cc(Cl)c1O (stereo unspecified),5.0%,5.5%,50.1µM*,?,-27.9%,-7.4%
O=C1C[C@@H](O)[C@@H](O)[C@H]2[C@@H]3C(=O)N(C[C@@H]4CCCO4)C(=O)[C@@H]3CC[C@H]12,9.7%,nt,nt,nt,nt,nt
COc1cc2c(cc1OC)CN(Cc1cc(=O)oc3cc(C)c(Cl)cc13)CC2,-12.2%,29.6%,10µM*,-8.9%,-14.7%,-5.5%
CSc1nc2sc3c(c2c(=O)n1C)CCC3,-2.7%,29.1%,nt,-13.1%,-5.6%,-9.4%
O=C(Nc1nnc(C2CC2)s1)C1CC(=O)N(c2ccc3c(c2)OCCO3)C1 (stereo unspecified),17.8%,-27.1%,-14.0%[59 µM],50.1µM*,44.7µM*,-16.0%
NC(=O)C1CCN(C(=O)c2cc(Cl)c3c(c2)OCCO3)CC1,nt,29.5%,nt,nt,-5.6%,-4.7%
Cc1ccc(C)c(OCCOCCN2CCOCC2)c1,0.8%,20.9%,-25.9%[12.7 µM],-25.5%,-6.3%,0.3%
Cc1ccccc1OCC(=O)Nc1cccc(Cl)c1C,11.3%,60.2%,nt,?,-2.7%,-0.1%
Cc1nc(NS(=O)(=O)c2ccccc2)sc1NC(=O)OCCN(C)C,20µM*,26.4%,?,-5.4%,-7.5%[11.4 µM],21.2µM*
COC(=O)c1c(NC(=O)c2ccc([N+](=O)[O-])o2)sc2c1CCN(C(C)C)C2,3.3%,3.1%,?,-33.4%,?,-12.6%
CCOC(=O)c1cc(-c2ccc(C)cc2)n(CCC(=O)N2CCN(c3ccccn3)CC2)c1C,-3.6%,?,28.2µM*,44.7µM*,35.5µM*,-2.6%
CCOc1cc(/C=N/NC(=O)N/N=C/c2ccc(O)c(OCC)c2)ccc1O,nt,11.6%,nt,nt,-11.9%,-4.4%
Oc1cc2cc(CCN3CCN(c4nsc5ccccc45)CC3)c(Cl)cc2[nH]1,-8.2%,nt,?,nt,nt,nt
CSc1nc2sc3c(c2c(=O)n1C1CCCCC1)CCN(C)C3,6.5%,45.9%,50.1µM*,-28.5%,-34.8%,-0.5%

# Bioassay records: PubChem, National Center for Advancing Translational Sciences (NCATS)
